The chains are these.
B1: GUGGGCU (DNA:RNA)
RNA: GGGAGACCGGAAUUCAGAUUGUCCGUGGGCUUUAAAUCCCGUCGUAGCCACCA
DNA 1: CAATCTGAATTCCGGTCTCCC
DNA 2: TGGTGGCTACGACGGGATT
B2: CGUCAGA (DNA:RNA)
RNA: GGGAGACCGGAAUUCAGAUUGUCCCGUCAGAUUAAAUCCCGUCGUAGCCACCA
DNA 1: CAATCTGAATTCCGGTCTCCC
DNA 2: TGGTGGCTACGACGGGATT
B3: GGAGUGG (DNA:RNA)
RNA: B2 RNA with C25G, U27A, C28G, A29U, A31G
DNA 1: CAATCTGAATTCCGGTCTCCC
DNA 2: TGGTGGCTACGACGGGATT
B4: ACAUGGG (DNA:RNA)
RNA: B2 RNA with C25A, G26C, U27A, C28U, A29G, A31G
DNA 1: CAATCTGAATTCCGGTCTCCC
DNA 2: TGGTGGCTACGACGGGATT
B5: CCUAGUG (DNA:RNA)
RNA: B2 RNA with G26C, C28A, A29G, G30U, A31G
DNA 1: CAATCTGAATTCCGGTCTCCC
DNA 2: TGGTGGCTACGACGGGATT
B6: AAUUAGC (DNA:RNA)
RNA: B2 RNA with C25A, G26A, C28U, A31C
DNA 1: CAATCTGAATTCCGGTCTCCC
DNA 2: TGGTGGCTACGACGGGATT
B7: UUUAACA (DNA:RNA)
RNA: B2 RNA with C25U, G26U, C28A, G30C
DNA 1: CAATCTGAATTCCGGTCTCCC
DNA 2: TGGTGGCTACGACGGGATT
B8: GGGACGU (DNA:RNA)
RNA: B1 RNA with U26G, G28A, G29C, C30G
DNA 1: CAATCTGAATTCCGGTCTCCC
DNA 2: TGGTGGCTACGACGGGATT
B9: GGGUGCU (DNA:RNA)
RNA: B1 RNA with U26G, G28U
DNA 1: CAATCTGAATTCCGGTCTCCC
DNA 2: TGGTGGCTACGACGGGATT
B10: GGGGUGC (DNA:RNA)
RNA: B1 RNA with U26G, G29U, C30G, U31C
DNA 1: CAATCTGAATTCCGGTCTCCC
DNA 2: TGGTGGCTACGACGGGATT
B11: GGGUGCG (DNA:RNA)
RNA: B1 RNA with U26G, G28U, U31G
DNA 1: CAATCTGAATTCCGGTCTCCC
DNA 2: TGGTGGCTACGACGGGATT
B12: CGGGUGC (DNA:RNA)
RNA: B2 RNA with U27G, C28G, A29U, A31C
DNA 1: CAATCTGAATTCCGGTCTCCC
DNA 2: TGGTGGCTACGACGGGATT
B13: CCGGUGC (DNA:RNA)
RNA: B2 RNA with G26C, U27G, C28G, A29U, A31C
DNA 1: CAATCTGAATTCCGGTCTCCC
DNA 2: TGGTGGCTACGACGGGATT
B14: AGGGUGC (DNA:RNA)
RNA: B2 RNA with C25A, U27G, C28G, A29U, A31C
DNA 1: CAATCTGAATTCCGGTCTCCC
DNA 2: TGGTGGCTACGACGGGATT

Where a chain is given by its changes, count along the chain named. Whole data set: some 16,000 sequences, median “ka relative to ugcaugu” near 0.0091, cut for the highest 2% near 0.032. The sample holds the highest values, similar sequences and a random draw of the others, so the mix is not that of the screen.

This assay concerns the target T1, RBFOX1 RRM (Homo sapiens, UniProt Q9NWB1 109-208).
T1 sequence: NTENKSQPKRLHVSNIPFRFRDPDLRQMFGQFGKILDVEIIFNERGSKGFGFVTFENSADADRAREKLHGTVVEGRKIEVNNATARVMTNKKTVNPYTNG
The assay can be described thus: EMSA; HiTS-Eq, 1 nM pool, 10 min; buffer printed only for the single-RNA assays: 10 mM Tris pH 7.5, 150 mM NaCl, 3.4 mM EDTA, 0.001% NP-40, 30 C. The note with it: tags: His6 N-terminal (pET28a); label: 5' 32P. The method in brief:
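Purified wild-type or mutant RbFox RRM at increasing concentrations was equilibrated with 1 nM of 5′-radiolabelled RNA carrying 7 randomized nucleotides for 10 min in 50 µL. Unbound RNA was separated by 8% native PAGE and sequenced. Relative association constants came from read-count changes of each RNA species compared with the control reaction, normalised to the cognate motif.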
(In EMSA bound probe runs differently from free probe, usually more slowly.)
B1: the binding signal was 0.0216 KA relative to UGCAUGU.
To B2 belongs 0.00954 KA relative to UGCAUGU.
To B3 belongs 0.0151 KA relative to UGCAUGU.
The figure for B4 is 0.0064 KA relative to UGCAUGU.
Turning to B5, the binding signal was 0.00931 KA relative to UGCAUGU.
To B6 belongs 0.00552 KA relative to UGCAUGU; to B7, 0.00144 KA relative to UGCAUGU; to B8, 0.0238 KA relative to UGCAUGU.
To B9 belongs 0.0276 KA relative to UGCAUGU; to B10, 0.0467 KA relative to UGCAUGU.
Take B11: the binding signal is 0.023 KA relative to UGCAUGU.
For B12, the binding signal was 0.0369 KA relative to UGCAUGU.
The figure for B13 is 0.0149 KA relative to UGCAUGU; for B14 it is 0.0198 KA relative to UGCAUGU.

The record behind these values is article PMC9911399, “Two distinct binding modes provide the RNA-binding protein RbFox with extraordinary sequence specificity”.
